{"source": "the supplement of paper PMC12340641", "note": "± gives the standard deviation of the averaged measurements."}
{"target": "IKZF1 (dCK*-IKZF1 fusion in HEK293FT) (UniProt Q13422)", "sequence (Q13422 whole entry, looked up, the tested form may be a part)": "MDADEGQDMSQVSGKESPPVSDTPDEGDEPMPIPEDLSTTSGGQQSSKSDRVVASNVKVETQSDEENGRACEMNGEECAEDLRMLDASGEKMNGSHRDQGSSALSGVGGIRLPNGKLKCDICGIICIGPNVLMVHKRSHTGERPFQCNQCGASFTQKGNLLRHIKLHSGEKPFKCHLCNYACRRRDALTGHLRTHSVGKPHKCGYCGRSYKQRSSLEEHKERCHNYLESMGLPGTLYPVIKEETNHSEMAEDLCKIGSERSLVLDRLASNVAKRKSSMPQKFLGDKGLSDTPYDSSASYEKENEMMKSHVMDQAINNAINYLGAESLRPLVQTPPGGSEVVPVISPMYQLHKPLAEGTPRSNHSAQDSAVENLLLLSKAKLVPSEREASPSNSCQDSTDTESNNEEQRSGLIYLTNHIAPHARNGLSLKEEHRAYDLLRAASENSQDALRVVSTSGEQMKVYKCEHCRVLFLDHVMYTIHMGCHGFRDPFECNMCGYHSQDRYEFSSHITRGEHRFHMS", "assay": "inhibition of IKZF1 HTRF signal (DMSO = 0%, pomalidomide 10 uM = 100%); higher = lower IKZF1 protein level", "conditions": "compound concentration: 5 uM, overnight (~20 h)", "outline": "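After overnight treatment at 37 °C with 5 μM compound in single wells, HEK293FT cells (2000/well, 384-well) stably expressing an IKZF1 fusion were lysed for 30 min at room temperature. A commercial HTRF total-IKZF1 antibody kit was incubated with the lysate overnight, and the time-resolved FRET ratio at 665/620 nm was corrected for background. Data are given as percent inhibition of IKZF1 signal relative, on each plate, to vehicle and a reference degrader, set at 0% and 100% respectively.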", "units": {"inhibition of IKZF1 HTRF signal": "%"}}
{"smiles": "C[C@]12CC[C@H](O)C[C@H]1CC[C@@H]1[C@@H]2CC[C@]2(C)[C@@H](C3=CC(=O)OC3)CC[C@]12O", "note": "[digitoxigenin]", "inhibition of IKZF1 HTRF signal": 40.7}
{"smiles": "Oc1c(I)cc(I)cc1I", "inhibition of IKZF1 HTRF signal": 11}
{"smiles": "ClC(C=C3)=C(Cl)C=[C@@]3[C@H]2C1=CC=CC=C1[C@H](NC)C2", "note": "[indatraline]", "inhibition of IKZF1 HTRF signal": 28.4}
{"smiles": "CC(=O)OC[C@]12CCC(C)=C[C@H]1O[C@@H]1[C@H](O)[C@@H](OC(C)=O)[C@@]2(C)[C@@]12CO2", "note": "[Diacetoxyscirpenol]", "inhibition of IKZF1 HTRF signal": 93.3}
{"smiles": "CC[C@H]1C2CC3[C@@H]4N(C)c5ccccc5[C@]45C[C@@H](C2C5O)N3[C@@H]1O", "note": "(some centres not stated)", "inhibition of IKZF1 HTRF signal": -0.05}
{"smiles": "CC[C@H]1CN2CCc3cc(OC)c(OC)cc3C2C[C@@H]1CC1NCCc2cc(OC)c(OC)cc21", "note": "(some centres not stated)", "inhibition of IKZF1 HTRF signal": 38.3}
{"smiles": "O=c1[nH]c2ccccc2n1C1CCN(CCCC(c2ccc(F)cc2)c2ccc(F)cc2)CC1", "note": "[Pimozide]", "inhibition of IKZF1 HTRF signal": -27.8}
{"smiles": "CO[C@H]1C[C@H](O[C@H]2CC[C@@]3(C)[C@H](CC[C@@H]4[C@@H]3CC[C@]3(C)[C@@H](C5=CC(=O)OC5)[C@@H](OC(C)=O)C[C@]43O)C2)O[C@@H](C)[C@@H]1O", "note": "[Oleandrin]", "inhibition of IKZF1 HTRF signal": 45.9}
{"smiles": "O=c1[nH]c2ccccc2n1C1CCN(CCCC(c2ccc(F)cc2)c2ccc(F)cc2)CC1", "inhibition of IKZF1 HTRF signal": -18.9}
{"smiles": "CO[C@H]1[C@H](O)[C@H](O[C@H]2CC[C@@]3(C=O)[C@H](CC[C@@H]4[C@@H]3CC[C@]3(C)[C@@H](C5=CC(=O)OC5)CC[C@]43O)C2)O[C@@H](C)[C@@H]1O", "note": "[Peruvoside]", "inhibition of IKZF1 HTRF signal": 94.1}
{"smiles": "COc1cc2c(c(OC)c1OC)-c1ccc(OC)c(=O)cc1[C@@H](NC(C)=O)CC2", "inhibition of IKZF1 HTRF signal": -16.1}
{"smiles": "c1ccc2c(c1)Sc1ccccc1N2CC1CN2CCC1CC2", "note": "(configuration not stated) [levomequitazine]", "inhibition of IKZF1 HTRF signal": 10.6}
{"smiles": "C[C@@]12C(=O)OC(=O)[C@]1(C)[C@H]1CC[C@@H]2O1", "note": "[cantharidin]", "inhibition of IKZF1 HTRF signal": 15.8}
{"smiles": "N#Cc1cn([C@@H]2O[C@H](CO)[C@@H](O)[C@H]2O)c2ncnc(N)c12", "note": "[toyocamycin]", "inhibition of IKZF1 HTRF signal": 44.4}
{"smiles": "O=C(CCCN1CCC(n2c(=O)[nH]c3ccccc32)CC1)c1ccc(F)cc1", "note": "[benperidol]", "inhibition of IKZF1 HTRF signal": -18.1}
{"smiles": "O=C1c2ccccc2C(=O)c2ccccc21", "note": "[anthraquinone]", "inhibition of IKZF1 HTRF signal": -34.9}
{"smiles": "C[C@]12CCC3C(CC[C@]4(O)C[C@@H](O)CC[C@]34C=O)[C@@]1(O)CCC2C1=CC(=O)OC1", "note": "(some centres not stated) [Strophantidin]", "inhibition of IKZF1 HTRF signal": 74.7}
{"smiles": "C=C1[C@@H](C)[C@H]2[C@H](Cc3ccccc3)NC(=O)[C@]23OC(=O)/C=C/[C@H](O)CCC[C@@H](C)C/C=C/[C@H]3[C@@H]1O", "note": "[Cytochalasin B]", "inhibition of IKZF1 HTRF signal": 32.2}
{"smiles": "NCC1(CC(=O)O)CCCCC1", "inhibition of IKZF1 HTRF signal": -1.54}
{"smiles": "CC[C@@]1(C2O[C@@H](C3O[C@@](O)(CO)[C@H](C)C[C@@H]3C)C[C@@H]2C)CC[C@H]([C@]2(C)CC[C@]3(C[C@H](O)[C@@H](C)[C@@H]([C@@H](C)[C@@H](OC)[C@H](C)C(=O)O)O3)O2)O1", "note": "(some centres not stated)", "inhibition of IKZF1 HTRF signal": 9.03}
{"smiles": "N=C(Nc1ccccc1)Nc1ccccc1", "note": "[diphenylguanidine]", "inhibition of IKZF1 HTRF signal": -55.9}
{"smiles": "C[C@H]1CCC/C=C/C2C[C@H](O)C[C@H]2[C@H](O)/C=C/C(=O)O1", "note": "(some centres not stated) [brefeldin-a]", "inhibition of IKZF1 HTRF signal": 2.49}
{"smiles": "CCCCC1(C2CCCC2)Cc2cc(OCCCC(=O)O)c(Cl)c(Cl)c2C1=O", "note": "(configuration not stated)", "inhibition of IKZF1 HTRF signal": -38.8}
{"smiles": "CCO[C@H]1O[C@@H]2O[C@@]3(C)CC[C@H]4[C@H](C)CC[C@@H]([C@H]1C)[C@@]24OO3", "note": "[Artemotil]", "inhibition of IKZF1 HTRF signal": 21.4}
{"smiles": "c1ccc(CCCN2CCN(CCOC(c3ccccc3)c3ccccc3)CC2)cc1", "inhibition of IKZF1 HTRF signal": -28.8}
{"smiles": "CO[C@@]12C(=COC(N)=O)c3c(O)c(N)c(C)c(O)c3N1C[C@@H]1N[C@@H]12", "note": "[Mitomycin C]", "inhibition of IKZF1 HTRF signal": 15.8}
{"smiles": "Fc1ccc(C(OCCN2CCN(CCCc3ccccc3)CC2)c2ccc(F)cc2)cc1", "note": "[vanoxerine]", "inhibition of IKZF1 HTRF signal": -25.6}
{"smiles": "CC(C)C[C@H](NC(=O)[C@@H](O)[C@H](N)Cc1ccccc1)C(=O)NCCOCCOCCOCC(=O)O[C@H]1CC[C@H]2[C@@H]3CC[C@H]4CC(=O)CC[C@]4(C)[C@H]3CC[C@]12C.O=C(O)C(F)(F)F", "note": "[PROTAC AR Degrader-4 (TFA)]", "inhibition of IKZF1 HTRF signal": 16.9}
{"smiles": "Clc1ccc(C(OCCN2CCCCC2)c2ccccc2)cc1", "note": "(configuration not stated)", "inhibition of IKZF1 HTRF signal": -26.4}
{"smiles": "Clc1ccc(N2CCN(Cc3c[nH]c4ncccc34)CC2)cc1", "inhibition of IKZF1 HTRF signal": -41.5}
{"smiles": "CC[C@@H](C(N)=O)N1CCCC1=O", "inhibition of IKZF1 HTRF signal": 17.7}
{"smiles": "COc1ccc2c(c1)/C(=C/c1cnc[nH]1)C(=O)N2", "inhibition of IKZF1 HTRF signal": -35.9}
{"smiles": "CCCCCCC[n+]1ccc(-c2cc[n+](CCCCCCC)cc2)cc1", "inhibition of IKZF1 HTRF signal": -27.9}
{"smiles": "Fc1ccc(C(OCCN2CCN(C/C=C/c3ccccc3)CC2)c2ccc(F)cc2)cc1", "inhibition of IKZF1 HTRF signal": -25.2}
{"smiles": "COc1cc2c(c(OC)c1OC)-c1ccc(OC)c(=O)cc1[C@@H](NC(C)=O)CC2", "note": "[Colchicine]", "inhibition of IKZF1 HTRF signal": "17.9 ± 34"}
{"smiles": "CC(Cc1ccccc1)NCCC(c1ccccc1)c1ccccc1", "note": "(configuration not stated) [prenylamine]", "inhibition of IKZF1 HTRF signal": -23.8}
{"smiles": "C[C@@H]1C[C@@H]([C@H](O)CC2CC(=O)NC(=O)C2)C(=O)[C@@H](C)C1", "inhibition of IKZF1 HTRF signal": 79.8}
